Consider eleven compounds from PubChem BioAssay AID488941 (The Scripps Research Institute Molecular Screening Center, 2010).

The other results are listed elsewhere or left out. Active and inactive are the calls of the source.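 How the source made its calls: active means mean activation above a set limit taken from an earlier procaspase-7 screen; inactive means the rest.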

The target of the test is Caspase-7 (Homo sapiens) (UniProt P55210). Kind of test: procaspase-7 activators, counter-screen for procaspase-3 activator project, biochemical, absorbance, triplicate, human (AID 488941).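 Further: 0% = DMSO wells and 100% = DMSO plus 5 µM procaspase-7 enzyme.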 Particulars: recombinant procaspase-7, Ac-DEVD-pNA absorbance; at 8.5 µM; stronger effect = higher value; asp23/198/206-to-Ala mutant, cannot self-cleave.
Chain of Caspase-7 (Homo sapiens) (P55210 whole entry D23A/D198A/D206A): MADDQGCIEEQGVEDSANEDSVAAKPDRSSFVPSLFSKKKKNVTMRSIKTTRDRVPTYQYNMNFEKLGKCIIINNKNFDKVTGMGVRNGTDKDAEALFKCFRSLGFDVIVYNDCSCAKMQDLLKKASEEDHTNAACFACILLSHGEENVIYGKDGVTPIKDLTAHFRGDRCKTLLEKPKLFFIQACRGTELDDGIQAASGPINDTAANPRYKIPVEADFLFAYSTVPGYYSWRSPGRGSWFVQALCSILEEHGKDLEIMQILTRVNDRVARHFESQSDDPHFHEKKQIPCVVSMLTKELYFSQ
For `Oc1ccccc1C1=NN(c2ccccc2)C(c2ccccc2)C1` (stereo unspecified), the activation is -21.3% (inactive).

Turning to `COC(=O)c1cnc(Nc2cc(C)ccc2OC)c2ccccc12`, the activation was -21.2% (inactive). As for `COc1ccc2nc(Nc3nc4ccc(NC(C)=O)cc4s3)sc2c1`, the figure is -1.13% (inactive).

For the compound `O=C(CCNS(=O)(=O)c1ccccc1C(F)(F)F)NCc1ccc2c(c1)OCO2`, the activation was 1.59% (inactive). Take `COc1ccc(-c2sc3ccc(OC)cc3c2C#Cc2ccccn2)cc1`: the activation is 6.29% (inactive). As for `CN1CCN(CCCNC(=O)c2ccc(/C=C3\Oc4ccccc4N(Cc4ccc(Cl)cc4)C3=O)cc2)CC1`, the figure is -19.9% (inactive); as for `Cc1nn(C)cc1CNC(=O)Nc1ccc(Cl)cc1`, 1.34% (inactive). For the compound `COC(=O)Cc1cc(=O)oc2c(C)c(O)ccc12`, the activation was -20.2% (inactive). The value for `COc1ccccc1NS(=O)(=O)c1ccc(C(=O)N2CCN(c3ccccc3O)CC2)cc1` was 0.45% (inactive); that for `CCOc1ccc2nc(NCCNS(=O)(=O)c3ccccc3)c(C#N)cc2c1` was -21% (inactive); that for `COc1ccc(CCNC(=O)COC(=O)c2ccc[nH]c2=O)cc1` was 3.85% (inactive).
